HEK293 tox: Cytotoxic Profiling in HEK 293 Cell Line of Diverse Libraries Using Quantitative High-Throughput Screening | HEK 293 viability, ATP luminescence (CellTiter-Glo), 48-72 h | hit rate 6.6% among 94,000 | Potency, µM (highest dose often 115 µM), most hits filed as inhibitors; note: nearly all actives have a fitted effect of over 60% in size
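Pintool-delivered compounds were incubated with HEK 293 cells (250 cells/well) at 37 degree Celsius for 48 or 72 hr. ATP-dependent luminescence (CellTiter-Glo) then reported remaining viable cells.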
Luciferase inh: Firefly luciferase inhibition profiling of diverse chemical library using quantitative high-throughput screening. Luciferin 4-monooxygenase (Photinus pyralis), P08659. purified P. pyralis luciferase, luminescence, biochemical. Potency, µM (titrated, usually from 115 µM), usual class: inhibitors. hit rate 2.5% among 76,000; note: nearly all actives have a fitted effect of over 65% in size
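Luminescence read by CCD imaging after purified firefly luciferase (10nM final) was added to substrate buffer holding 10uM D-luciferin and 10uM ATP, pH 7.5, pre-dosed with compound.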
3T3 cytotox: Cytotoxic Profiling in NIH 3T3 Cell Line of Diverse Libraries Using Quantitative High-Throughput Screening | NIH 3T3 viability, CellTiter-Glo ATP luminescence, 48-72 h | Potency, µM (highest dose often 96.7 µM), usual class: inhibitors | hit rate 4.3% among 94,000 | AID 1345082, 2018; note: nearly all actives have a fitted effect of over 55% in size
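Viability of NIH 3T3 cells after 48 or 72 hr compound treatment at 37 °C was assessed by CellTiter-Glo, with luminescence imaged following a 10 min room-temperature step.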
NPR1 antag: Natriuretic polypeptide receptor (hNpr1) antagonism - Primary qHTS; Atrial natriuretic peptide receptor 1 (Homo sapiens), P16066; HEK293 hNpr1 GloSensor cGMP, ANP-stimulated luminescence; Potency, µM (titrated, usually from 46.3 µM), hits mostly inhibitors; hit rate 1.6% among 76,000; calls by dose curve; note: nearly all actives have a fitted effect of over 60% in size
Target sequence (P16066 whole entry, looked up): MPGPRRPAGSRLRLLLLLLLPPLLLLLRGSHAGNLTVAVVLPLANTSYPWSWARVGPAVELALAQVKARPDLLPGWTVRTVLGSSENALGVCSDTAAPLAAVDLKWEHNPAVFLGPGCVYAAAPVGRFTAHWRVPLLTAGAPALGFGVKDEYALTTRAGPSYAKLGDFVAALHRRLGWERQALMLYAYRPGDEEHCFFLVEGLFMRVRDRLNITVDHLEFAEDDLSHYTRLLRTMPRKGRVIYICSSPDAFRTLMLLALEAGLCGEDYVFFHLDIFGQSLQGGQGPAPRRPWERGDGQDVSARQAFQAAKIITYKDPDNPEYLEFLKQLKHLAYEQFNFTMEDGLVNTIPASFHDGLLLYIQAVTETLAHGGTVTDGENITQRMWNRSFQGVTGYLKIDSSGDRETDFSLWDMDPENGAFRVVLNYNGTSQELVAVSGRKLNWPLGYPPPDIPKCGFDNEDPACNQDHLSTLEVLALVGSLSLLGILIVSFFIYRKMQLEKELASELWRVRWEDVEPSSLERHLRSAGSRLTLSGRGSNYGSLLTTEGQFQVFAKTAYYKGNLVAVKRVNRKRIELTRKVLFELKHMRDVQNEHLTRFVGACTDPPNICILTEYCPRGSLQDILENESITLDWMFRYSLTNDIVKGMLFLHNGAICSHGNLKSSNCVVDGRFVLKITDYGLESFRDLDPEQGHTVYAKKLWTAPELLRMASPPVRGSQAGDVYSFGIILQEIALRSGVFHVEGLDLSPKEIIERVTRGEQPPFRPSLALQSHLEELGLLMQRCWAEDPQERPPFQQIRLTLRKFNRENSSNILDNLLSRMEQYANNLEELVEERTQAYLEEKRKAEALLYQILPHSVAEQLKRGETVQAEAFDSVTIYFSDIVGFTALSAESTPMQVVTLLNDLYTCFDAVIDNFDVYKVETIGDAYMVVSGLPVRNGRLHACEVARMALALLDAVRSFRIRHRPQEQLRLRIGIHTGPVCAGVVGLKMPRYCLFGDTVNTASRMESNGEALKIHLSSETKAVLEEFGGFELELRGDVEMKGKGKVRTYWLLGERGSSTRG
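HEK293 cells stably expressing human Npr1 and cGMP GloSensor pGS-40F, loaded 2 h with 2% GloSensor reagent, given compound 30 min at room temperature. Luminescence read before and 20 min after 0.1 nM hNppA.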
GPT2 inhibitor: Primary qHTS assay for inhibitors of Glutamate pyruvate transaminase 2 (GPT2). hit rate 0.25% among 100,000. Potency, µM (highest dose often 57.7 µM), most hits filed as inhibitors. Alanine aminotransferase 2 (Homo sapiens), Q8TD30. Recombinant GPT2, coupled pyruvate oxidase/HRP Amplex Red fluorescence; note: nearly all actives have a fitted effect of over 60% in size
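Fluorescence of coupled pyruvate oxidase/HRP/Amplex Red system (50uM Amplex, 30 min, dark) reports pyruvate formed by GPT2. Enzyme reaction: 10ng/uL GPT2, 2mM L-alanine, 250uM a-KG, 30 min room temperature, pH 7.5; 50uM AOA control.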
NPR1 antag cnf: Natriuretic polypeptide receptor (hNpr1) antagonism - Confirmation; shares compounds with NPR1 antag; HEK293 hNpr1 cGMP GloSensor luminescence, ANP-stimulated; Potency, µM (top dose mostly 57.6 µM), usual class: inhibitors; hit rate 76% among 1,400; AID 1347044, 2019; calls by dose curve; note: nearly all actives have a fitted effect of over 70% in size
Npr2 selectivity: Natriuretic polypeptide receptor (hNpr2) antagonism - Subtype selectivity assay; hit rate 67% among 1,400; shares compounds with NPR1 antag; AID 1347046, 2019; Potency, µM (doses to about 57.6 µM), most hits filed as inhibitors; HEK293 hNpr2 GloSensor cGMP luminescence, CNP-stimulated; calls by dose curve; note: nearly all actives have a fitted effect of over 70% in size
FLuc counter: Natriuretic polypeptide receptor (hNpr1) antagonism - Confirmation firefly luciferase (FLuc) inhibition counterscreen. shares compounds with NPR1 antag. Potency, µM (top dose mostly 57.6 µM), hits mostly inhibitors. AID 1347047, 2019. purified FLuc enzyme, luminescence, Km substrate. hit rate 0.7% among 1,400
GloSensor ctrl: Natriuretic polypeptide receptor (hNpr1) antagonism - Counterscreen GloSensor control cell line | shares compounds with NPR1 antag | HEK293 GloSensor cGMP, SNP-stimulated, luminescence | hit rate 69% among 1,400 | Potency, µM (titrated, usually from 57.6 µM), hits mostly inhibitors; calls by dose curve; note: nearly all actives have a fitted effect of over 70% in size
Of the large screens only hits and unclear results are named; the others gave an inactive call (follow-up assays come after a bar, where shown). Rows were chosen to be rich in hits. Some 10% of all compounds tested hit in one or more screens of this group. Unless noted, calls come from the whole dose curve; as a rule, active = well fitted curve in the direction sought with a large enough effect; inconclusive = small, poorly fitted or top-dose-only effect, or another doubt; inactive = no such curve, though single readings can be large; an effect the other way counts as inactive or inconclusive.

O=C(Cc1ccsc1)N1CCC(Cc2nc(-c3ccc(F)cc3)no2)CC1	HEK293 tox inconclusive, 3T3 cytotox inconclusive, NPR1 antag 5µM, GPT2 inhibitor inconclusive | NPR1 antag cnf 4.8µM | Npr2 selectivity 4.8µM | FLuc counter inactive | GloSensor ctrl 3.9µM
COc1ccc(OC)c(CNC(=O)c2ccc(-c3ccc(N4CCSCC4)nc3)cc2)c1	HEK293 tox inconclusive, 3T3 cytotox inconclusive, NPR1 antag 7.1µM | NPR1 antag cnf 6.9µM | Npr2 selectivity 6.9µM | FLuc counter inactive | GloSensor ctrl 6.1µM
CC(C)C[C@@H]1N[C@H](C(=O)NCCN2CCOCC2)Cc2cn(Cc3ccccn3)c3cccc1c23	HEK293 tox inconclusive, 3T3 cytotox inconclusive
O=C(c1ccc(Cl)cc1)N1CCC2(Cc3ccccc3NC2=O)C1 (centres undefined)	HEK293 tox inconclusive, 3T3 cytotox inconclusive
O=C(Nc1ccc(Cl)cc1)c1cc2n(n1)CC(c1ccc(Cl)cc1)OC2 (centres undefined)	HEK293 tox inconclusive, 3T3 cytotox inconclusive, NPR1 antag 11µM | NPR1 antag cnf 24µM | Npr2 selectivity inconclusive | FLuc counter inactive | GloSensor ctrl 27µM
Cc1oc(-c2ccccc2)nc1CN1CCCC(C(=O)NCCc2noc(-c3ccccc3)n2)C1 (centres undefined)	HEK293 tox inconclusive, 3T3 cytotox inconclusive, NPR1 antag 13µM | NPR1 antag cnf inconclusive | Npr2 selectivity inconclusive | FLuc counter inactive | GloSensor ctrl inconclusive
COc1ccc(-c2noc(CC3CCN(C(=O)COc4cccc(C)c4)CC3)n2)cc1	HEK293 tox inconclusive, 3T3 cytotox inconclusive, NPR1 antag 16µM | NPR1 antag cnf 22µM | Npr2 selectivity 24µM | FLuc counter inactive | GloSensor ctrl 24µM
O=C(CCC1CCCC1)N1CCC(c2noc(COc3ccc(F)cc3)n2)C1 (centres undefined)	HEK293 tox 45µM, 3T3 cytotox inconclusive, NPR1 antag 10µM | NPR1 antag cnf 11µM | Npr2 selectivity 15µM | FLuc counter inactive | GloSensor ctrl 9.7µM
OCCc1ccc(Nc2cnc3ccc(-c4cccc(CO)c4)nn23)cc1	HEK293 tox inconclusive, Luciferase inh inconclusive, 3T3 cytotox inconclusive
COCCCNc1ncnc2c1CN(c1cccnc1)C(=O)CN2C	none
COc1ccc(CN2CCC3(C2)C(=O)N(C)c2ccccc23)cc1 (centres undefined)	HEK293 tox inconclusive, 3T3 cytotox inconclusive
CC1=NS(=O)(=O)N(C)C=C1C(=O)OCc1nc(-c2ccc(F)cc2)no1	HEK293 tox inconclusive, NPR1 antag 11µM | NPR1 antag cnf 22µM | Npr2 selectivity 22µM | FLuc counter inactive | GloSensor ctrl 22µM
O=C(NC1CCN(c2cc(-c3ccc(F)cc3)[nH]n2)CC1)c1ccc(F)c(Cl)c1	HEK293 tox inconclusive, 3T3 cytotox 32µM, NPR1 antag inconclusive | NPR1 antag cnf 24µM | Npr2 selectivity inconclusive | FLuc counter inactive | GloSensor ctrl inconclusive
c1ccc(-n2cc(CN3CCC(Oc4ccncc4)CC3)nn2)cc1	HEK293 tox inconclusive, 3T3 cytotox inconclusive, NPR1 antag inconclusive | NPR1 antag cnf inconclusive | Npr2 selectivity inconclusive | FLuc counter inactive | GloSensor ctrl inconclusive

From PubChem BioAssay
